VHR inh abs = blocks human VHR1 dual specificity phosphatase. P51452. recombinant VHR phosphatase, pNPP absorbance. inhibition, % at 13.3 µM. 290,000 tested, 0.52% active. AID 1654; in the data active = inhibition above about 50%
TcdB GH inh = blocks C. difficile toxin B glycohydrolase activity. AID 652162. TcdB glycohydrolase enzymatic assay, plate reader. inhibition, % at 9.99 µM. 350,000 tested, 0.24% active. P18177; in the data active = inhibition above about 10%
PrPC surface inh = reduces human prion protein on the cell surface | P04156 | cell surface PrPC, TR-FRET read-out | inhibition, % at 13.8 µM | 370,000 tested, 0.43% active | AID 720596; in the data active = inhibition above about 24%; note: 0% = median of the test wells and 100% = reference compound wells
PrPC confirm = confirmation of inhibitors of cell surface human prion protein; 1,500 tested, 65% active; shares compounds with PrPC surface inh; AID 743200; cell surface PrPC level, TR-FRET; inhibition, % at 13.8 µM; in the data active = inhibition above about 25%
LD9 cytotox = counter-screen for PrPc inhibitors: cytotoxicity in LD9 cells; inhibition, % at 13.8 µM; shares compounds with PrPC surface inh; 1,500 tested, 29% active; luminescence viability; AID 743201; in the data active = inhibition above about 9.5%
The depositor's hits bear a star; nt = no result given; ! = not active in a repeat. Only some compounds are listed: those with a hit (about 0.82% of all), similar ones and a draw of the others.

SMILES	VHR inh abs	TcdB GH inh	PrPC surface inh	PrPC confirm	LD9 cytotox
CC(C)OC(=O)CSc1nc(Cc2ccccc2)nc2ccccc12	-1	1	60*	87*	3
Cc1c(C(=O)O)oc2c3c(ccc12)OCCO3	-5	nt	26*	31*	1
CCc1ccc(-c2nc3ccc(Br)cc3c(C(=O)O)c2C)s1	6	-4	48*	84*	-3
CC(=O)Nc1ccc(OC(=O)N(C)C)cc1	4	nt	-1	nt	nt
C[C@H]1CN([C@@H](C)CO)C(=O)c2cc(NC(=O)Cc3cn(C)c4ccccc34)ccc2O[C@@H]1CN(C)C(=O)Nc1ccc2c(c1)OCO2	nt	-2	nt	nt	nt
CN1C(=O)c2cc(NC(=O)c3ccccc3)ccc2OC[C@@H]2O[C@@H](CC(=O)O)CC[C@H]21	nt	1	nt	nt	nt
COc1ccc2c3c(n(C)c2c1)[C@H](CO)N(C(=O)CC1CC1)CC31CCN(C(=O)NC(C)C)CC1	nt	-1	nt	nt	nt
Cc1cc2cc(CNC(=S)Nc3ccc(OC(F)(F)F)cc3)ccc2n1C	-7	0	27*	34*	-4
O=[N+]([O-])c1cccc(CP(=O)(c2ccccc2)c2ccccc2)c1	nt	2	-12	nt	nt
C[C@H](NC(=O)C[C@H]1CC[C@H](NC(=O)CN2CCOCC2)[C@H](CO)O1)c1ccccc1	nt	0	nt	nt	nt
C[C@H]1CN([C@@H](C)CO)C(=O)c2cc(C#CC3CCCCC3)cnc2O[C@@H]1CN(C)C(=O)C1CCCCC1	nt	-1	nt	nt	nt
C[C@H](CO)N1C[C@H](C)[C@@H](CN(C)Cc2ccc(Cl)c(Cl)c2)Oc2ccc(NC(=O)c3ccncc3)cc2CC1=O	nt	0	nt	nt	nt
Cc1cc2ncc(-c3ccccc3)nc2cc1C	28	0	-3	nt	nt
O=C(Nc1ccc2c(c1)OCO2)c1cc(C2CCCCN2S(=O)(=O)c2ccccc2)on1 (configuration not stated)	nt	-1	47*	40*	0
COc1cccc(S(=O)(=O)N(C)C[C@@H]2Oc3cc(C#CCN(C)C)ccc3S(=O)(=O)N([C@@H](C)CO)C[C@H]2C)c1	nt	0	nt	nt	nt
O=C(CSc1nnc(CNC(=O)c2c(F)cccc2F)o1)Nc1ccc2c(c1)OCO2	-16	2	6	nt	nt
COc1cc(NC(=O)C2CCCN(S(=O)(=O)c3ccc4c(c3)CCCN4C(C)=O)C2)cc(OC)c1 (configuration not stated)	-9	2	41*	28*	-1
O=C(C[C@@H]1CC[C@@H]2[C@H](COC[C@@H](O)CN2Cc2ccc(Oc3ccccc3)cc2)O1)Nc1nccs1	nt	-1	nt	nt	nt
CCOc1ccc(OCC)c(NC(=O)C2CCCN(c3ncccn3)C2)c1 (configuration not stated)	4	nt	-1	nt	nt
C[C@@H]1CN([C@@H](C)CO)C(=O)c2cc(NS(=O)(=O)c3cccs3)ccc2O[C@H]1CN(C)S(=O)(=O)c1ccc(Cl)cc1	nt	-2	nt	nt	nt
CCOc1ccc2[nH]c(C(=O)N/N=C/c3ccc(OC)cc3)cc2c1	20	2	12	nt	nt
C(#Cc1ccccc1)C[N+]1(CC#Cc2ccccc2)CCCC1	-5	0	9	nt	nt
CO[C@H]1CN(C)C(=O)c2ccc(NC(=O)C3CCC3)cc2OC[C@H](C)N(Cc2cccnc2)C[C@@H]1C	nt	-1	nt	nt	nt
COc1cc(/C=C(/C#N)C(=O)NCc2ccccc2)cc(OC)c1OC	16	3	-6	nt	nt
CCOC(=O)c1c(/N=C/N(C)C)sc(/C=N/Nc2ccccc2)c1-c1ccc(Cl)cc1	-11	0	26*	33*	-5
SMILES	VHR inh abs	TcdB GH inh	PrPC surface inh	PrPC confirm	LD9 cytotox
CCCC#Cc1cnc2c(c1)C(=O)N([C@@H](C)CO)C[C@H](C)[C@H](CN(C)Cc1ccncc1)O2	nt	0	nt	nt	nt
COc1cccc(NC(=O)NC2CCCCN(Cc3ccc(C)cc3)C2=O)c1 (configuration not stated)	nt	nt	25*	16	-6
COC(=O)CSc1nc(COc2ccccc2)nc2ccccc12	-2	2	49*	66*	-6
CCC(=O)Nc1ccc2c(c1)OC[C@@H](C)N(C(=O)NC(C)C)C[C@@H](C)[C@H](OC)CN(C)C2=O	nt	-2	nt	nt	nt
CO[C@H]1CN(C)C(=O)c2cc(NC(=O)C3CC3)ccc2OC[C@H](C)N(C(=O)Cc2ccccn2)C[C@@H]1C	nt	1	nt	nt	nt
N#Cc1cccc(-c2ccc([C@H]3[C@H](CO)N4CCCCN(C(=O)Nc5ccc(F)cc5)C[C@@H]34)cc2)c1	nt	1	nt	nt	nt
CN1C(=O)c2cc(NS(=O)(=O)c3ccc(Cl)cc3)ccc2OC[C@H]2O[C@H](CC(=O)O)CC[C@H]21	nt	0	nt	nt	nt
O=C(NCc1ccc(F)cc1)[C@H]1[C@H](CO)[C@H]2Cn3c(cccc3=O)[C@@H]1N2CC1CCCC1	nt	0	nt	nt	nt
CO[C@H]1CN(C)C(=O)c2ccc(NC(=O)c3ccccc3F)cc2OC[C@H](C)N(CC2CCOCC2)C[C@@H]1C	nt	0	nt	nt	nt
CCN(CC)C(=O)CSc1nc2c(sc(=S)n2-c2ccccc2)c(=O)n1-c1ccc(OC)cc1OC	14	2	3	nt	nt
Cc1ccc(C(=O)Nc2nc(-c3ccccn3)cs2)cc1S(=O)(=O)N1CCOCC1	nt	2	25*	23	3
